In PubChem BioAssay (Tox21):
Records with an inconclusive call do not appear. Entries that show only a call come without a potency. Active and inactive are the calls of the source. Unless noted, calls come from the whole dose curve; as a rule, active = well fitted curve in the direction sought with a large enough effect in the repeat runs; inconclusive = weak or mixed curves; inactive = no such curve, though single readings can be large; an effect the other way counts as inactive or inconclusive.

What was measured:
[1] = qHTS assay to identify small molecule agonists of the RXR signaling pathway - cell viability counter screen (AID 1159529); note: nearly all actives have a fitted effect of over 50% in size; note: potency is the fitted concentration of half-maximal effect
Summary of the method: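 CellTiter-Glo luminescence gave viability in the wells also read for beta-lactamase. Cells (RXR-alpha-UAS-bla HEK 293T, 2% charcoal-stripped FBS medium) had 5 hr plating, then 16 hr compound exposure at 37 C; tetraoctyl ammonium bromide served as positive control.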

[2] = qHTS assay to identify small molecule antagonists of the retinoid acid receptor (RAR) signaling pathway - cell viability counter screen (AID 1159551); note: nearly all actives have a fitted effect of over 35% in size; note: potency is the fitted concentration of half-maximal effect
Summary of the method: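 In this counter screen, the RARE-luciferase line C3RL4 was exposed for 6 h at 37 C and 5% CO2 to compounds with retinol at 1 uM final. Cellular ATP, read by luminescence, served as the viability measure.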

[3] = qHTS assay to identify small molecule antagonists of the retinoic acid receptor (RAR) signaling pathway (AID 1159552; note: nearly all actives have a fitted effect of over 50% in size; note: potency is the fitted concentration of half-maximal effect)
Summary of the method: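 Luminescent RARE reporter read-out in C3RL4 cells: 6 hr co-treatment at 37 C of test compounds with retinol at 1 uM final. Cells plated overnight beforehand; luciferase reagent incubated 30 min at room temperature before reading.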

[4] = qHTS assay to identify small molecule antagonists of the estrogen related receptor (ERR) signaling pathway - cell viability counter screen (AID 1224818)
Summary of the method: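 Viability of ERR cells, CellTiter-Fluor fluorescence; 17.5 h compound exposure at 37 C, DMSO vehicle; 30 min reagent incubation at 37 C/5% CO2.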

[5] = qHTS assay to identify small molecule antagonists of the estrogen related receptor (ERR) signaling pathway (AID 1224819;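 note: luminescence from an ERR-driven luciferase reporter measured with One-Glo reagent; nearly all actives have a fitted effect of over 50% in size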)
Summary of the method: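 Seed ERR cells 2,000/well; rest 6 h at 37 C/5% CO2; pin compounds in DMSO; incubate 18 h at 37 C; add One-Glo; wait 30 min at room temperature; measure luminescence.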

[6] = qHTS assay to identify small molecule agonists of the estrogen related receptor (ERR) signaling pathway (AID 1224820)
Summary of the method: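 Following a 6 h settling period, 2,000 ERR cells per well receive DMSO-dissolved compounds by pin tool and incubate 18 h at 37 C; agonist activity is scored from One-Glo luminescence read 30 min post-addition.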

[7] = system: estrogen-related receptor alpha (ERRalpha) with PGC-1alpha coactivator, human; test: qHTS assay to identify small molecule antagonists of the estrogen related receptor signaling pathway with the pleiotropic PPARgamma coactivator (PGC) (AID 1224821; calls by dose curve;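 note: lower luminescence signal means antagonism of PGC/ERR signalling; nearly all actives have a fitted effect of over 50% in size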)
Summary of the method: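 Screening used NTP's PGC/ERR cells, dosed via pin tool with compound in DMSO alongside positive and negative controls. After 18 h at 37 C, One-Glo reagent sat 30 min at room temperature before luminescence detection.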

[8] = qHTS assay to identify small molecule antagonists of the estrogen related receptor signaling pathway with the pleiotropic PPARgamma coactivator (PGC) cell viability counter screen (AID 1224822)
Summary of the method: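 17.5 h compound treatment of PGC/ERR cells at 37 C; readout CellTiter-Fluor fluorescence; run alongside the PGC/ERR antagonist screen to flag cytotoxic compounds.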

[9] = qHTS assay to identify small molecule agonists of the estrogen related receptor signaling pathway with the pleiotropic PPARgamma coactivator (PGC) (AID 1224823)
Summary of the method: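 In this quantitative high-throughput screen, an 18 h, 37 C treatment of PGC/ERR cells with compounds in DMSO preceded a One-Glo luminescence read taken after 30 min at room temperature.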

[10] = biological target: Luciferin 4-monooxygenase (Photinus pyralis) (UniProt P08659); test: qHTS assay to identify small molecule inhibitors of firefly luciferase (AID 1224835); note: nearly all actives have a fitted effect of over 25% in size; note: potency is the fitted concentration of half-maximal effect
Summary of the method: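 Inhibition of purified Photinus luciferase is measured by luminescence. Substrate levels (D-luciferin, ATP) sit at their KM values. Each compound is tested in a concentration series.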

[11] = qHTS assay to identify small molecule agonists of the constitutive androstane receptor (CAR) signaling pathway - cell viability counter screen (AID 1224836); note: nearly all actives have a fitted effect of over 45% in size; note: potency is the fitted concentration of half-maximal effect
Summary of the method: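 Cell viability multiplexed with the CAR agonist screen: CellTiter-Fluor fluorescence after 23 hr at 37 C. HepG2-CYP2B6-hCAR cells got compounds at 15 concentrations with PK11195 at 0.75 uM final.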

[12] = qHTS assay to identify small molecule antagonists of the constitutive androstane receptor (CAR) signaling pathway - cell viability counter screen (AID 1224837); note: nearly all actives have a fitted effect of over 45% in size; note: potency is the fitted concentration of half-maximal effect
Summary of the method: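 CITCO at 50 nM final was added alongside compounds (15 concentrations) to double-stable hCAR/CYP2B6-2.2kb HepG2 cells. Following 23 hr at 37 C, cell viability was quantified by CellTiter-Fluor fluorescence intensity.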

[13] = qHTS assay to identify small molecule antagonists of the estrogen related receptor signaling pathway with the pleiotropic PPARgamma coactivator (PGC) from Tox21 10K library (AID 1224841; call rule not given here; note: potency is the fitted concentration of half-maximal effect)
Summary of the method: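 One-Glo luminescence, measured after half an hour at room temperature, quantified reporter output of PGC/ERR cells. These had been plated at 2,000 per well, incubated 6 h, dosed with compounds in DMSO, then kept 18 h at 37 C.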

[14] = qHTS assay to identify small molecule agonists of the estrogen related receptor signaling pathway with the pleiotropic PPARgamma coactivator (PGC) from Tox21 10K library (AID 1224842); note: nearly all actives have a fitted effect of over 15% in size
Summary of the method: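 Luminescence from One-Glo (30 min, room temperature) measured after PGC/ERR cells had 18 h at 37 C with pinned compound (23 nL in DMSO). Cells had been seeded at 2,000 per well and pre-incubated 6 h.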

[15] = qHTS assay to identify small molecule antagonists of the estrogen related receptor (ERR) signaling pathway from Tox21 library - cell viability counter screen (AID 1224834); note: nearly all actives have a fitted effect of over 30% in size; note: potency is the fitted concentration of half-maximal effect
Summary of the method: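 Counter screen run in ERR cells (2,000 cells/well): cells pre-incubated 6 h, then treated with compounds for 17.5 h at 37 C. Fluorescence was read 30 min after CellTiter-Fluor addition.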

[16] = qHTS assay to identify small molecule antagonists of the estrogen related receptor signaling pathway with the pleiotropic PPARgamma coactivator (PGC) from Tox21 10K library - cell viability counter screen (AID 1224840; active = well fitted cell-killing curve with a large enough effect in the repeat runs, not every such curve was filed as active; note: nearly all actives have a fitted effect of over 40% in size; note: potency is the fitted concentration of half-maximal effect)
Summary of the method: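 Readout: fluorescence intensity from CellTiter-Fluor after 30 min at 37 C/5% CO2. Preceded by 17.5 h treatment of PGC/ERR cells with DMSO-dissolved compounds, added 6 h post-seeding.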

[17] = qHTS assay to identify small molecule agonists of the retinoic acid receptor (RAR) signaling pathway (AID 1159553); settings: C3RL4 RARE luciferase reporter, agonist, 6 h; activation: at 73.3 µM (top of the series); note: potency is the fitted concentration of half-maximal effect
Summary of the method: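 In this cell-based screen, 1,000 C3RL4 cells per well were cultured overnight, dosed with test chemicals in DMSO for 6 hr, and assessed for RARE luciferase luminescence.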

[18] = biological target: Nuclear receptor subfamily 1 group I member 3 (Homo sapiens) (UniProt Q14994); test: qHTS assay to identify small molecule antagonists of the constitutive androstane receptor (CAR) signaling pathway (AID 1224838); note: nearly all actives have a fitted effect of over 40% in size; note: potency is the fitted concentration of half-maximal effect
Summary of the method: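 Inhibition of CITCO-driven (50 nM final) CYP2B6 reporter expression is measured in HepG2 cells stably carrying hCAR. Fifteen compound concentrations are applied for 24 h at 37 C, followed by luciferase luminescence.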

[19] = biological target: Nuclear receptor subfamily 1 group I member 3 (Homo sapiens) (UniProt Q14994); test: qHTS assay to identify small molecule agonists of the constitutive androstane receptor (CAR) signaling pathway (AID 1224839); note: nearly all actives have a fitted effect of over 15% in size
Summary of the method: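 Luminescent ONE-Glo read-out after 24 hr, 37 C exposure of double-stable HepG2-CYP2B6-hCAR reporter cells to a 15-point compound series, in the presence of 0.75 uM PK11195 (final).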

[20] = biological target: Retinoic acid receptor RXR-alpha (Homo sapiens) (UniProt P19793); test: qHTS assay to identify small molecule agonists of the RXR signaling pathway (AID 1159527; calls by dose curve; note: nearly all actives have a fitted effect of over 35% in size)
Summary of the method: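 Agonist-mode beta-lactamase reporter assay: HEK 293T RXR-alpha-UAS-bla cells treated 16 hr at 37 C with compounds, 9-cis retinoic acid as positive control. LiveBLAzer FRET substrate, 405 nm excitation, 460/530 nm emission.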

Sequence of Luciferin 4-monooxygenase (Photinus pyralis) (P08659 whole entry, looked up): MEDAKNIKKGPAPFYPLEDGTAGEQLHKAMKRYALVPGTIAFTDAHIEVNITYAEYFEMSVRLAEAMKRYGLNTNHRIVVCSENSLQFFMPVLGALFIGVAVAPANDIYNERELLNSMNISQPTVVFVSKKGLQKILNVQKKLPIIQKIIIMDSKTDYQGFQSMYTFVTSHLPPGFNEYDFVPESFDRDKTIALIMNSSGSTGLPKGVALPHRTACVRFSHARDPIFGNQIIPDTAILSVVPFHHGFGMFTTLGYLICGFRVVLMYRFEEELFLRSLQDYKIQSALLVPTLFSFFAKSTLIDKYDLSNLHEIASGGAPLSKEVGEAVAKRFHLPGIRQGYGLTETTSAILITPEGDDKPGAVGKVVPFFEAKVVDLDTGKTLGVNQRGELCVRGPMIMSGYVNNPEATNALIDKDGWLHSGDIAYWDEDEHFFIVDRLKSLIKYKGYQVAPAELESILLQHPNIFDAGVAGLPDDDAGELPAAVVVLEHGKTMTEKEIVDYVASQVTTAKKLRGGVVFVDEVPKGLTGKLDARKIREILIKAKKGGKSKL
Sequence of Nuclear receptor subfamily 1 group I member 3 (Homo sapiens) (Q14994 whole entry, looked up): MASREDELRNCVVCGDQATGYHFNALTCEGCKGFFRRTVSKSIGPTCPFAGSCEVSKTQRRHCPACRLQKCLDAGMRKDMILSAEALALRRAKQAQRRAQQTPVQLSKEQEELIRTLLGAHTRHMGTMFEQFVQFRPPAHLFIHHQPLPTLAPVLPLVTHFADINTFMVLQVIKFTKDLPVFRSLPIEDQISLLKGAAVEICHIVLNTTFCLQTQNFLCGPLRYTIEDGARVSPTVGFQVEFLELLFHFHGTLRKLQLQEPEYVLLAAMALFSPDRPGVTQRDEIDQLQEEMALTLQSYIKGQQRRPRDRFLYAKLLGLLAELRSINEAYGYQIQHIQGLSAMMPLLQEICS
Sequence of Retinoic acid receptor RXR-alpha (Homo sapiens) (P19793 whole entry, looked up): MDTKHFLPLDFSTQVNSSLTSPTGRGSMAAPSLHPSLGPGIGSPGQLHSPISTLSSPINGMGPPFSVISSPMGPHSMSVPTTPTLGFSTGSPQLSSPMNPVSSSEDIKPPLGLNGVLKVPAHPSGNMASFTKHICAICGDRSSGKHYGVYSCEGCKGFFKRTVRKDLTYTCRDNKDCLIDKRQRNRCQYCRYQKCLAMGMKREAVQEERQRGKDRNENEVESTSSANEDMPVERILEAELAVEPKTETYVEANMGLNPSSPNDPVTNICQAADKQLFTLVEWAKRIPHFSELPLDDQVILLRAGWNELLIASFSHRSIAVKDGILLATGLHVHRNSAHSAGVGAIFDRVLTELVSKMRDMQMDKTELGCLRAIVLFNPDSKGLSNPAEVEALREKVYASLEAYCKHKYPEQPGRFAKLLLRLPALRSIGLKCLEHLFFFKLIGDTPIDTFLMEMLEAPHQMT

What does the source list for `O=C(CCc1ccc(O)cc1)c1c(O)cc(O)cc1O`?
Potency [1]: inactive; Potency [2]: inactive; Potency [3]: inactive; outcome [4]: inactive; outcome [5]: inactive; outcome [6]: inactive; outcome [7]: inactive; outcome [8]: inactive; outcome [9]: inactive; Potency [10]: 72.6 µM (active); Potency [11]: inactive; Potency [12]: inactive; Potency [13]: inactive; Potency [14]: inactive

Which results are given for `Cc1ccc(Cl)c(Nc2ccccc2C(=O)O)c1Cl`?
Potency [1]: inactive; Potency [2]: inactive; Potency [3]: inactive; outcome [4]: inactive; outcome [8]: inactive; Potency [15]: inactive; Potency [10]: inactive; Potency [11]: inactive; Potency [12]: inactive; Potency [16]: inactive

Which results are given for `CCc1ccccc1`?
Potency [1]: inactive; Potency [2]: inactive; Potency [3]: inactive; Potency [17]: inactive; Potency [15]: inactive; Potency [10]: inactive; Potency [11]: inactive; Potency [12]: inactive; Potency [18]: inactive; Potency [19]: inactive; Potency [16]: inactive

With `CC(=O)OCCN(CCOC(C)=O)c1ccc(N=Nc2ccc([N+](=O)[O-])cc2C#N)cc1` as the molecule, how does the Potency [1] read?
The Potency was “inactive”.

And the Potency [2]?
The Potency was 48.6 µM (active).

And the Potency [3]?
Its Potency is “inactive”.

And the Potency [15]?
The Potency was 48.6 µM (active).

What about the Potency [10] of the same molecule?
The Potency was 35.6 µM (active).

And the Potency [11]?
Its Potency is “inactive”.

And the Potency [12]?
Its Potency is “inactive”.

And the Potency [18]?
Its Potency is “inactive”.

And the Potency [16]?
Its Potency is 48.6 µM (active).

Which results are given for `CC(CCC(=O)O)C(=O)O` (centres undefined)?
Potency [20]: inactive; Potency [3]: inactive; Potency [17]: inactive; Potency [10]: inactive; Potency [11]: inactive; Potency [12]: inactive; Potency [18]: inactive; Potency [19]: inactive; Potency [16]: inactive; Potency [13]: inactive; Potency [14]: inactive

With `Nc1nnc(-c2ccc([N+](=O)[O-])o2)o1` as the molecule, how does the Potency [1] read?
Its Potency is “inactive”.

And the Potency [2]?
Its Potency is “inactive”.

And the Potency [3]?
The Potency was “inactive”.

And the Potency [15]?
The Potency was 48.6 µM (active).

And the Potency [10]?
The Potency was “inactive”.

What about the Potency [12] of the same molecule?
Its Potency is 48.6 µM (active).

What about the Potency [19] of the same molecule?
The Potency was “inactive”.

Which results are given for `CC(C)C[C@H](NC(=O)[C@H](CCc1ccccc1)NC(=O)CN1CCOCC1)C(=O)N[C@@H](Cc1ccccc1)C(=O)N[C@@H](CC(C)C)C(=O)[C@@]1(C)CO1`?
Potency [1]: inactive; Potency [2]: inactive; Potency [3]: inactive; Potency [17]: 0.0473 µM (active); Potency [15]: 0.133 µM (active); Potency [10]: inactive; Potency [11]: 0.376 µM (active); Potency [12]: 0.422 µM (active); Potency [18]: 0.119 µM (active); Potency [19]: inactive; Potency [16]: 3.35 µM (active); Potency [13]: 0.0841 µM (active)

With `CC(=O)NC1(c2cccc(F)c2)CCN(CC[C@@]2(c3ccc(Cl)c(Cl)c3)CN(c3ccccc3)C(=O)CO2)CC1` as the molecule, how does the Potency [1] read?
Its Potency is 19.6 µM (active).

And the Potency [2]?
The Potency was “inactive”.

And the Potency [3]?
The Potency was 43.4 µM (active).

And the Potency [17]?
Its Potency is “inactive”.

What about the Potency [15] of the same molecule?
Its Potency is 54.6 µM (active).

What about the Potency [10] of the same molecule?
Its Potency is “inactive”.

And the Potency [12]?
The Potency was 54.6 µM (active).

What about the Potency [19] of the same molecule?
Its Potency is “inactive”.

And the Potency [16]?
Its Potency is 43.4 µM (active).

What does the source list for `CN1C(=O)N(c2ccccc2Br)Cc2cnc(Nc3ccc4c(c3)OCC(CO)O4)nc21` (centres undefined)?
Potency [20]: inactive; Potency [17]: inactive; Potency [15]: 27.3 µM (active); Potency [11]: 30.6 µM (active); Potency [16]: 21.7 µM (active); Potency [14]: inactive

Which Potency [1] does the source give for `CCCCCCCCCCCCCCN(CCO)CCO` here?
Its Potency is 21.9 µM (active).

What about the Potency [2] of the same molecule?
The Potency was 61.1 µM (active).

What about the Potency [3] of the same molecule?
The Potency was 30.6 µM (active).

And the Potency [15]?
Its Potency is 61.1 µM (active).

What about the Potency [10] of the same molecule?
The Potency was “inactive”.

What about the Potency [11] of the same molecule?
Its Potency is 61.1 µM (active).

What about the Potency [12] of the same molecule?
The Potency was 61.1 µM (active).

And the Potency [18]?
The Potency was 48.6 µM (active).

What about the Potency [19] of the same molecule?
The Potency was “inactive”.

And the Potency [16]?
The Potency was 54.5 µM (active).
